PubChem BioAssay (EPA / NIEHS)
Several values for one entry are separate records, joined by “and”; a condition that tells them apart may be missing. Equal values may be shown once. A structure can be active in one record and inactive in another. Activity calls are given as the source filed them. Rule for the calls: active = hit-call score of the fitted dose curve at least 0.9, where 1 is the maximum; inactive = score below 0.9.

Tests used:
[1] = read-out: Urokinase-type plasminogen activator receptor (uPAR), PLAUR (gene 5329); experiment: BSK_4H_uPAR: BioMAP Diversity Plus: 4H Assay for Urokinase-type plasminogen activator receptor (uPAR) Biomarker Activity (AID 2283030); conditions: primary human endothelial cells (HUVEC); actives raise or lower the signal
In short: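 HUVEC, 24 h post-dose; uPAR by ELISA; bidirectional fit vs DMSO baseline.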

[2] = read-out: Vascular endothelial growth factor receptor 2 (Homo sapiens) (UniProt P35968); experiment: BSK_4H_VEGFRII: BioMAP Diversity Plus: 4H Assay for Vascular endothelial growth factor receptor 2 (VEGFR2) Biomarker Activity (AID 2283031); conditions: primary human endothelial cells (HUVEC); actives raise or lower the signal;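 for AC50: cell-surface VEGFR2 protein level quantified by ELISA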
In short: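 HUVEC (human primary), 4H system; 24 h post-dose; VEGFRII by ELISA; bidirectional curve fit vs DMSO baseline; gain or loss of signal scored.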

[3] = read-out: Human Leukocyte Antigen - DR isotype (HLADR), HLA-DRA (gene 3122); experiment: BSK_BE3C_HLADR: BioMAP Diversity Plus: BE3C Assay for Human Leukocyte Antigen - DR isotype (HLADR) Biomarker Activity (AID 2283032); conditions: primary human bronchial epithelial cells; actives raise or lower the signal
In short: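 Human primary bronchial epithelial cells in the BE3C system were exposed to chemicals for 24 h, after which HLA-DR levels were quantified by ELISA. Activity was fitted bidirectionally, gain or loss of signal, against DMSO as negative control and baseline.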

[4] = read-out: Vascular cell adhesion molecule 1 (VCAM1), VCAM1 (gene 7412); experiment: BSK_4H_VCAM1: BioMAP Diversity Plus: 4H Assay for Vascular cell adhesion molecule 1 (VCAM1) Biomarker Activity (AID 2283033); conditions: primary human endothelial cells (HUVEC); actives raise or lower the signal
In short: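 Primary human umbilical vein endothelial cells were exposed to chemicals for 24 h, after which VCAM-1 was quantified by ELISA. Responses were fitted bidirectionally against DMSO as negative control and activity baseline.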

[5] = read-out: Interferon-gamma inducible Protein 10 (IP10), CXCL10 (gene 3627); experiment: BSK_BE3C_IP10: BioMAP Diversity Plus: BE3C Assay for Interferon-gamma inducible Protein 10 (IP10) Biomarker Activity (AID 2283034); conditions: primary human bronchial epithelial cells; actives raise or lower the signal
In short: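 Human primary bronchial epithelial cells were exposed to chemicals for 24 hours, after which IP-10 levels were measured by ELISA. Data were fitted bidirectionally against DMSO, which served as the negative control and activity baseline.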

[6] = read-out: Monokine induced gamma interferon (MIG), CXCL9 (gene 4283); experiment: BSK_BE3C_MIG: BioMAP Diversity Plus: BE3C Assay for Monokine induced gamma interferon (MIG) Biomarker Activity (AID 2283035); conditions: primary human bronchial epithelial cells; actives raise or lower the signal
In short: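 MIG level was determined by ELISA after 24 h chemical treatment of primary human bronchial epithelial cells. Values were fitted bidirectionally with DMSO as the negative control and activity baseline.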

[7] = read-out: Plasminogen activator inhibitor-1 (PAI1), SERPINE1 (gene 5054); experiment: BSK_BE3C_PAI1: BioMAP Diversity Plus: BE3C Assay for Plasminogen activator inhibitor-1 (PAI1) Biomarker Activity (AID 2283037); conditions: primary human bronchial epithelial cells; actives raise or lower the signal
In short: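 Human primary bronchial epithelial cells were exposed to chemical for 24 h, then PAI-1 was quantified by ELISA. Activity was fitted bidirectionally relative to the DMSO negative control baseline.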

[8] = read-out: urokinase plasminogen activator (uPA), PLAU (gene 5328); experiment: BSK_BE3C_uPA: BioMAP Diversity Plus: BE3C Assay for urokinase plasminogen activator (uPA) Biomarker Activity (AID 2283038); conditions: primary human bronchial epithelial cells; actives raise or lower the signal;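 note: uPA protein level quantified by ELISA in cell cultures; uPA read one day after compound addition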
In short: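 ELISA read-out of uPA in human lung primary bronchial epithelial cultures, 24 h post-dosing. Gain or loss of signal fitted bidirectionally relative to DMSO baseline; cytotoxicity checked in parallel cultures via SRB total protein stain.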

[9] = read-out: Urokinase-type plasminogen activator receptor (uPAR), PLAUR (gene 5329); experiment: BSK_BE3C_uPAR: BioMAP Diversity Plus: BE3C Assay for Urokinase-type plasminogen activator receptor (uPAR) Biomarker Activity (AID 2283039); conditions: primary human bronchial epithelial cells; actives raise or lower the signal
In short: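 Primary human bronchial epithelial cells were dosed with chemical and harvested 24 h later; uPAR was quantified by ELISA. Activity was fitted bidirectionally against DMSO as negative control and baseline.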

[10] = read-out: Transforming growth factor beta 1 (TGFb1), TGFB1 (gene 7040); experiment: BSK_BE3C_TGFb1: BioMAP Diversity Plus: BE3C Assay for Transforming growth factor beta 1 (TGFb1) Biomarker Activity (AID 2283036); conditions: primary human bronchial epithelial cells; actives raise or lower the signal
In short: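 Human primary bronchial epithelial cells (BE3C system) were dosed with chemical and TGF-b1 levels measured by ELISA at 24 h. Activity was fitted bidirectionally relative to DMSO negative control as baseline.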

Measured: AC50

FC(F)(F)C(F)(F)C(F)(F)CI
inactive: [1] | [2] | [3] | [4] | [5] | [6] | [7] | [8] | [9]

C=C(C)C(=O)OCCC(F)(F)C(F)(F)C(F)(F)C(F)(F)C(F)(C(F)(F)F)C(F)(F)F
inactive: [1] | [2] | [3] | [4] | [5] | [6] | [7] | [8] | [9]

CCCCOCCOCCOC(=O)CCCCC(=O)OCCOCCOCCCC
inactive: [1] | [2] | [3] | [4] | [5] | [6] | [10] | [8] | [9]

C=CC(F)(F)C(F)(F)C(F)(F)C(F)(F)C(F)(F)C(F)(F)C(F)(F)C(F)(F)F
inactive: [1] | [2] | [3] | [4] | [5] | [6] | [7] | [8] | [9]

FC1CC(F)(F)C(F)(F)C1(F)F (stereo unspecified)
inactive: [1] | [2] | [3] | [4] | [5] | [6] | [7] | [8] | [9]

FC(F)(I)C(F)(F)C(F)(F)C(F)(F)I
inactive: [1] | [2] | [6] | [8] | [9]
active: [1] 50.3 µM and 57.1 µM | [2] 18.7 µM and 45.2 µM | [3] 49.2 µM and 46.2 µM and 46.8 µM | [4] 22.9 µM and 53.8 µM and 54.1 µM | [5] 58.2 µM and 46.9 µM and 54.8 µM | [6] 48.9 µM | [9] 51.1 µM and 47.9 µM

CC(CCl)OP(=O)(OC(C)CCl)OC(C)CCl (stereo unspecified)
inactive: [1] | [2] | [3] | [4] | [5] | [6] | [10] | [8] | [9]

O=C(O)C(F)(F)C(F)(F)C(F)(F)C(F)(F)C(F)(F)C(F)(F)C(F)(F)C(F)(F)C(F)(F)C(F)(F)C(F)(F)C(F)(F)C(F)(F)F
inactive: [1] | [2] | [3] | [4] | [5] | [6] | [7] | [8] | [9]
active: [2] 932 nM
